# Compounds with a hit are over-represented: about 0.81% of the library has one in this group of screens.
# COUP-TFII inh: blocks human COUP-TFII nuclear receptor | P24468 | HEK293T NGFI-A luciferase reporter, luminescence | inhibition, % at 8.6 µM | actives 0.7% (n = 370,000) | AID 686940;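 active = inhibition above a per-plate cutoff, mean inhibition of test wells between control levels plus 3 SD, cut at about 38% in these data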;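 also: cells cotransfected with COUP-TFII expression vector driving the NGFI-A reporter; 0% = median of COUP-TF2 test wells and 100% = reporter-only cells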
# SRC1 inh: inhibits human SRC1 coactivator | Q15788 | inhibition, % at 3.6 µM | HEK293 GAL4-SRC1 luciferase reporter, luminescence | actives 0.12% (n = 360,000);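 active = inhibition above the campaign mean plus 3 SD, with each screening campaign given its own cutoff, cut at about 60% in these data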;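 also: 0% = DMSO treated cells and 100% = gossypol at 36 µM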
# NCOA2 inhibitor: inhibits human steroid receptor coactivator 2 | actives 0.17% (n = 370,000) | HEK293 GAL4-SRC2 luciferase reporter, luminescence | AID 651957 | inhibition, % at 9 µM | Q15596;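 active = inhibition above the mean inhibition of all tested compounds plus 3 SD, set per campaign, cut at about 52% in these data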;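 also: 0% = DMSO treated cells and 100% = cells given Gossypol at 36 µM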
# Target sequence (Q15596 whole entry, looked up, the tested form may be a part): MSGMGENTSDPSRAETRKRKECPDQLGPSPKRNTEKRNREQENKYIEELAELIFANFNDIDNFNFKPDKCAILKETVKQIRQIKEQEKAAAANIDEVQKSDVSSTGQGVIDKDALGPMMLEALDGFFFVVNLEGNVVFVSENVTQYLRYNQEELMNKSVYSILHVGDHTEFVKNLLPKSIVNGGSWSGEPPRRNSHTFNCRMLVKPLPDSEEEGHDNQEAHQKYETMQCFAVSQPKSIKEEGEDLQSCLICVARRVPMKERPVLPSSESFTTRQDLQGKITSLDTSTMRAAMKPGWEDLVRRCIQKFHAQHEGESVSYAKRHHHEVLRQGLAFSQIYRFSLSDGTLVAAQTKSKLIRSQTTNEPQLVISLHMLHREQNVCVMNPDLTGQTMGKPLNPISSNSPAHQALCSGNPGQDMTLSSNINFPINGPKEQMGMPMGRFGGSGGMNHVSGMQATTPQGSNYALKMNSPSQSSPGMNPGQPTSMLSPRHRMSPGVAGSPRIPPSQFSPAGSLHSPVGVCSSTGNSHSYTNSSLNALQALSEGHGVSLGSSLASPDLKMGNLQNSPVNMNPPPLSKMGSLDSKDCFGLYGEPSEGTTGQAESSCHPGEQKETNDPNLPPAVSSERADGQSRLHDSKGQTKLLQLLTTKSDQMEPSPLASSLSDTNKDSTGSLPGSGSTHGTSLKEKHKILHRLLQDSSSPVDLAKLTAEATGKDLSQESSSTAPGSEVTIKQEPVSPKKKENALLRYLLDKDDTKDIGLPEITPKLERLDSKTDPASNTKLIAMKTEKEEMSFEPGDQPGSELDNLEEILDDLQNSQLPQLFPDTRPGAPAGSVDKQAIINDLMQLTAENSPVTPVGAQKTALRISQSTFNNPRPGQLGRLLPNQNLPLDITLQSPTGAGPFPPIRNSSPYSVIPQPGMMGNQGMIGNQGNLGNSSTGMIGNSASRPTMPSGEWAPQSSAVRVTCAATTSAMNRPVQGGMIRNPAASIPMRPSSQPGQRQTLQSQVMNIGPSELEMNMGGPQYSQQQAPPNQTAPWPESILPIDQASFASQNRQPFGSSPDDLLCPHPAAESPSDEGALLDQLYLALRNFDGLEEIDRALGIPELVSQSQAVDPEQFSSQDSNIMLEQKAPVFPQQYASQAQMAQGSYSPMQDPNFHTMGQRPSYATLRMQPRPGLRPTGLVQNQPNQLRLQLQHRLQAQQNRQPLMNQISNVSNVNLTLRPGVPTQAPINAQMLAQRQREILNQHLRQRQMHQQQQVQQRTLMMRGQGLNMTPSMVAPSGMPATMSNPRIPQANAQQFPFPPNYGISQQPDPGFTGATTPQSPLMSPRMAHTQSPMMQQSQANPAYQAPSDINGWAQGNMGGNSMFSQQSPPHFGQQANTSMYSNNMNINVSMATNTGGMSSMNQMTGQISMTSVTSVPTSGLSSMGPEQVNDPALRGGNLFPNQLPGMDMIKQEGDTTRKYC
# SRC3 inh: inhibits human SRC3 coactivator | Q9Y6Q9 | HEK293 GAL4-SRC3 luciferase reporter, luminescence | inhibition, % at 3.6 µM | actives 0.17% (n = 360,000);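 active = inhibition above a per-campaign cutoff, the mean of all compounds plus 3 SD, cut at about 60% in these data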;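 also: 0% = DMSO-treated cells and 100% = gossypol-treated cells at 36 µM; higher means less SRC3-driven luciferase light from the GAL4 reporter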
# LRH-1 inv ag: suppresses constitutive activity of human LRH-1; O00482; HEK293T StAR-luciferase reporter, LRH-1 transfected, 24 h; inhibition, % at 3.6 µM; actives 0.13% (n = 360,000); AID 602396;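 active = inhibition above the mean inhibition of all tested compounds plus 3 SD, cut at about 73% in these data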;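 also: 0% = DMSO wells and 100% = reporter-only cells lacking LRH-1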
# Gal4-VP16 ctr: inhibits VP16 reporter, flagging COUP-TFII antagonist hits | shares compounds with COUP-TFII inh | HEK293 Gal4-VP16 luciferase reporter, luminescence | inhibition, % at 8.5 µM | actives 25% (n = 2,500); in the data active = inhibition above about 13%
# NR2F2 inh conf: COUP-TFII (NR2F2) inhibition, confirmation assay; shares compounds with COUP-TFII inh; HEK293 NGFI-A luciferase reporter, luminescence; inhibition, % at 8.5 µM; actives 45% (n = 2,500); AID 687008;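 active = mean inhibition over three repeats above a set limit taken from the earlier primary screen, cut at about 38% in these data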;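 also: 100% = cells given the luciferase reporter alone without the COUP-TF2 vector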
# Numbers without * were called inactive; x = no result shown; ! = not confirmed by another sample.
SMILES,COUP-TFII inh,SRC1 inh,NCOA2 inhibitor,SRC3 inh,LRH-1 inv ag,Gal4-VP16 ctr,NR2F2 inh conf
N=c1c2c(-c3ccccc3)c(-c3ccccc3)n(CCc3ccccc3)c2ncn1CCO,19,x,-29,x,x,x,x
OC[C@@H]1CN(Cc2ccc(F)cc2)C[C@H](n2cnc3c(Nc4ccccc4)ncnc32)O1,7,-13,-6,-8,9,x,x
Clc1ccc(N=NN2CCOCC2)cc1,0,1,0,11,-12,x,x
CCC(=O)N1CCCc2cc(S(=O)(=O)N3CCN(c4ccccc4F)CC3)ccc21,50*,13,18,0,13,-3,13
COc1cccc(CN(C)C(=O)c2cccc(S(=O)(=O)N3CCN(c4ccccc4)CC3)c2)c1OC,52*,4,-1,32,3,-1,21
C=C(C)COc1ccc(-c2[nH]ncc2-c2ccc(OC)cc2)c(O)c1,30,17,27,33,9,x,x
CC(=NNC(=O)c1ccncc1)c1ccccc1O,1,11,2,-2,0,x,x
COC(=O)C1CN(Cc2cn(Cc3ccc(Cl)cc3)nn2)CCS(=O)(=O)N1Cc1ccc(Cl)cc1 (centres undefined),38*,x,15,x,x,-4,3
COC1=CC(=O)c2c(ccc3ncnc(N)c23)C1=O,55*,60,62*,69*,72,62*,44*
O=C(c1ccccc1)c1ccc(OCC(O)CN2CCN(S(=O)(=O)N3CCCCC3)CC2)cc1 (centres undefined),42*,14,22,3,26,-6,7
COC(=O)CSc1nnc(-c2sc3ccccc3c2Cl)o1,0,14,4,4,-2,x,x
CN(C(=O)c1cccc(NC(=O)Cc2ccc(NC(=O)C3CCCN(C(=O)CCc4ccccc4)C3)cc2)c1)C1CCC1 (centres undefined),48*,1,25,14,17,4,27
C(=Cc1cnc2ccccc2n1)c1ccc2c(c1)OCO2,52*,43,52,49,6,65*,79*
Cc1ccc(C(=O)Sc2cccccc2=O)cc1,49*,1,94*,75*,61,89*,92*
Cc1ccc(NS(=O)(=O)c2cn(C)c(=O)n(C)c2=O)cc1C,-12,1,-1,5,13,x,x
C=CCn1c(COc2ccccc2)nnc1SCC(=O)c1ccc(-c2ccccc2)cc1,5,x,5,x,x,x,x
Nc1[nH]c2cc(C(F)(F)F)ccc2c1C(=O)NCc1ccc(F)cc1,-25,x,-12,x,x,x,x
CCOc1cc(/C=C2\COc3ccccc3C2=O)cc(Br)c1OCC(=O)N(C)C,38*,35,57*,42,25,4,28
Cc1nc(SCC(=O)Nc2nc3ccccc3s2)c(C#N)c(C)c1C,99*,90*,85*,91*,88*,91*,109*
O=C(CSc1ncccc1C(=O)O)Nc1ccc2c(c1)OCCO2,55*,15,48,19,50,-6,-4
Cc1oc(-c2ccc(Cl)cc2)nc1CN1CCCC(C(=O)NCc2cccnc2)C1 (centres undefined),52*,8,4,16,28,13,46*
CN(C)c1ccc(/C=C2\CCC/C(=C\c3ccccc3)C2=O)cc1,3,-23,-20,-36,15,x,x
O=C(CCl)Nc1ccc(C(=O)NCC2COc3ccccc3O2)cc1 (centres undefined),40*,x,44,x,x,67*,25
COC(=O)C1=C(C)N(Cc2ccccc2C(F)(F)F)C(=NCc2ccccc2C(F)(F)F)NC1c1ccc(Cl)cc1 (centres undefined),-9,x,-17,x,x,x,x
COc1cc(/C=C/C(=O)Nc2ccc(OC)c(S(=O)(=O)N3CCOCC3)c2)ccc1OC(F)F,38*,13,35,29,17,13*,31
SMILES,COUP-TFII inh,SRC1 inh,NCOA2 inhibitor,SRC3 inh,LRH-1 inv ag,Gal4-VP16 ctr,NR2F2 inh conf
Cc1sc(NC(=O)CCCC(=O)O)c(C(N)=O)c1-c1ccccc1,60*,-4,75*,5,-19,47*,30
COc1ccc(NS(=O)(=O)c2ccc3c(c2)OCCO3)cc1OC,57*,17,39,26,66,3,40*
Cc1cc(N2CCCC2=O)cc(C)c1S(=O)(=O)NCCOc1ccc(C(C)(C)C)cc1,44*,-137,19,26,-4,-1,19
Cc1cc(C)cc(N/C(N)=N/c2nc(C)cc(C)n2)c1,29,16,4,21,16,x,x
CO[C@H]([C@H](C)/C=C/N(C)C=O)[C@@H](C)C(=O)CC[C@H](C)[C@H](O)[C@H](C)[C@H]1OC(=O)/C=C/C(C)=C/C[C@H](O)C[C@@H]2C=CC[C@@H](C[C@H](OC)C(C)(O)[C@@H](OC)C[C@@H](OC)[C@@H]1C)O2 (some centres undefined),-26,x,x,x,x,x,x
CN1/C(=C\C(=O)C[n+]2cccc(Br)c2)C(C)(C)c2ccccc21,36,0,29,37,25,x,x
CN(C(=O)c1ccc(NC(=O)Cc2cccc(NC(=O)C3CCCN(C(=O)CCc4ccccc4)C3)c2)cc1)C1CCCC1 (centres undefined),23,6,-6,8,-6,x,x
O=S(=O)(c1ccc2c(c1)OCCO2)N1CCN(c2ncnc3sccc23)CC1,70*,4,38,27,36,3,53*
CCC(=O)NCC[C@@H]1CCc2ccc3c(c21)CCO3,-1,x,-19,x,x,x,x
O=C(Nc1cccc(C(=O)NC2CC2)c1)c1ccc(Cl)c(S(=O)(=O)N2CCOCC2)c1,11,-5,-5,-6,12,x,x
Cc1ccc(-n2ncc3c(NCc4cccnc4)ncnc32)c(C)c1,41*,20,19,21,17,-12,24
CC(=O)c1cn(CCOc2ccc(F)cc2)c2ccccc12,47*,1,30,-16,12,-13,11
O=Cc1s/c(=N\S(=O)(=O)c2ccccc2)n(CCCCl)c1Cl,60*,-22,-9,-6,-2,62*,46*
c1ccc(CN2C3=NCCN3c3ccccc32)cc1,-3,-10,-10,9,-19,x,x
CCN(CC)c1nc(-c2ccccn2)nc(-c2ccccc2)c1C#N,41*,13,24,32,45,1,11
CCCCCCC(=O)N(O)C1CC(=O)N(c2ccc(F)cc2)C1=O (centres undefined),38*,2,28,27,-2,-4,44*
Cc1cc(C)c(C)c(S(=O)(=O)NCc2ccncc2)c1C,38*,4,-3,10,26,6,30
CCC1C/C(=C\c2cccnc2)C(=O)/C(=C/c2cccnc2)C1 (centres undefined),91*,-394,92*,45,52,x,x
O=C(c1ccccc1)c1nn(-c2ccc(Cl)cc2)c(=O)cc1C(F)(F)F,40*,26,69*,64*,85*,50*,62*
CSc1ccc(CN2CCN(Cc3ccc([N+](=O)[O-])cc3)CC2)cc1,51*,25,21,21,38,3,46*

# From PubChem
